Results taken from PubChem BioAssay.

Assay: change in splice reporter luminescence, either direction, cell-based, HEK293, spliceosome inhibition project, primary screen (AID 1101);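 note: HEK293 cells carrying a splicing-competent luciferase reporter gene; test concentration not given here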
Details: HEK293 splicing luciferase reporter, 24 h, higher = more signal, called active from +8 up or from −8 down

z-score, inactive:
CCOC(=O)[C@H](Cc1ccccc1)NC(=O)CCC1CC(OC(=O)NCc2ccc3c(c2)OCO3)CC2(CCCC(COC(=O)NCc3cccc(C(F)(F)F)c3)O2)O1 (some centres not stated) -1.18
CC(=O)OC[C@H]1O[C@@H](ON=C[C@@H](C)[C@H](OCc2ccccc2)C(C)C)[C@H](OC(C)=O)[C@@H](OC(C)=O)[C@@H]1OC(C)=O 0.14
O=C1[C@H]2[C@H]3[C@H](O)[C@H](O)CC(=NOCc4ccccc4)[C@H]3CC[C@H]2C(=O)N1C[C@@H]1CCCO1 0.0221
CO[C@@H]1COC(=O)[C@@H]2CCCN2C(=O)[C@@H](C)COC(=O)[C@H](COCc2ccccc2)NC(=O)CC=C[C@H]1C -0.425
C=C(/C(=C/C[C@H](OC(C)=O)c1ccc(OCCO)cc1)c1cnc2ccccc2c1)C(C)C -0.494
COC(=O)CC=C[C@@H](C)[C@H](OC)c1ccccc1Br -0.0767
COc1ccccc1CN1C(=O)c2ccccc2[C@@H](C(=O)NCC(F)(F)F)[C@@H]1c1ccc(CO)cc1 -0.14
O=C1[C@H]2[C@H]3[C@H](O)[C@H](O)CC(=NO[C@@H]4O[C@H](CO)[C@@H](O)[C@H](O)[C@H]4O)[C@H]3CC[C@H]2C(=O)N1C1CCCCC1 -0.381
CC(C)=CCCC(C)=CCON=C1C[C@@H](O)[C@@H](O)[C@@H]2[C@@H]3C(=O)N(C[C@@H]4CCCO4)C(=O)[C@@H]3CC[C@@H]12 0.363
C=CC[C@@H]1C=C[C@H](ON=C2c3cc(OC)ccc3O[C@H](c3cccc(OC)c3)[C@H]2O)[C@@H](CO)O1 -0.766
CCc1cc2c(nc1CC)CCN(CCC(C)=NOC[C@@H](O)COCc1ccco1)C2 -0.0287
CCN1C(=O)[C@H]2[C@H]3[C@H](O)[C@H](O)CC(=NOC(C)CN4CCCCc5nc(C)c(C)cc54)[C@@H]3CC[C@H]2C1=O (some centres not stated) 0.279
COCCOC(=O)N1C(=O)[C@@]2(c3cc(C#CC4(O)CCCCCC4)ccc31)[C@H](c1ccc(OCCO)cc1)N1[C@H](c3ccccc3)[C@H](c3ccccc3)OC(=O)[C@H]1[C@@H]2C(=O)NC[C@H](O)c1ccccc1 -0.268
CC1CC/C=C\[C@H]2OC34C=CCN(C(C)C)C(=O)[C@H]3N(CCCO)C(=O)[C@@H]4C2C(=O)O1 (some centres not stated) -0.037
CCCNC(=O)OC[C@H]1O[C@H](CCON=CC[C@@H]2C=C[C@H](OC(C)=O)[C@@H](COC(C)=O)O2)C=C[C@@H]1Oc1ccc(OC)cc1 0.599
Cc1ccc(S[C@]2(C(=O)O)CC(=O)N(Cc3ccccc3)[C@@H]2c2ccc(CO)cc2I)cc1 -0.982
CC(=O)C[C@H](O)[C@@H](NC(=O)OC(C)(C)C)C(C)C -0.797
COC(=O)C1=CCC(c2cccc(Cl)c2)O1 (configuration not stated) -1.15
COCCCNC(=O)[C@@]1(CCS(=O)(=O)c2ccccc2)N=C(c2ccc(OCCCO)cc2)O[C@H]1c1ccccc1 0.409
O=C(NN=C1C[C@@H](O)[C@@H](O)[C@@H]2[C@@H]3C(=O)N(c4cccc(Oc5ccccc5)c4)C(=O)[C@@H]3CC[C@@H]12)OCc1ccccc1 0.538
CCOC(=O)NN=C1C[C@@H](O)[C@@H](O)[C@@H]2[C@@H]3C(=O)N(C[C@@H]4CCCO4)C(=O)[C@@H]3CC[C@@H]12 0.104
COC(=O)c1c(CC[C@@H](CO)NC(=O)N[C@H](Cc2ccccc2)Cn2cc(-c3ccccc3N)nn2)oc(C(C)=O)c1C(=O)OC 0.433
CC(CCN1CCc2nc(-c3ccccc3)c(-c3ccccc3)cc2C1)=NOC(C)CN1CCCCc2nc(C)c(C)cc21 (configuration not stated) -0.0114
CCCNC(=O)[C@@H]1c2ccccc2C(=O)N(Cc2ccccc2Cl)[C@H]1c1ccc(CO)cc1 -0.493
COc1ccc(O[C@H]2C=C[C@@H](c3ccccc3)O[C@@H]2COC(=O)CCC(C)=NOCC[C@@H]2C=C[C@H](OC(C)=O)[C@@H](COC(C)=O)O2)cc1 -0.484
CC(C)OC(=O)C=C1C[C@@H](c2ccc(C#N)cc2)O[C@@H](c2ccc(C#N)cc2)O1 -0.159
CCCC=C(CCC)[C@@H](NC(=O)c1ccc(-c2ccccc2)cc1)c1ccc(C(=O)OC)cc1 -0.492
